# Menin MLL FP FL = qHTS Assay for Inhibitors Targeting the Menin-MLL Interaction in MLL Related Leukemias: Competition With Fluorescein Labeled MLL-derived Peptide; Fluorescence polarization, fluorescein-MLL peptide displacement from menin; 290,000 tested, under 10 active; FP activity change, % at 61.4 µM; AID 1766, 2009; active means well fitted curve in the direction sought with a large enough effect in the polarisation, not every such curve was filed as active; inconclusive means small, poorly fitted or top-dose-only effect, or effect the other way, or a change in a side signal; inactive means no such curve, though single readings can be large or run the other way; the % refers to the polarisation; further: % of control where 0% means no effect
# CXXC DNA block = qHTS Fluorescence Polarization Assay for Inhibitors of MLL CXXC domain - DNA interaction; Histone-lysine N-methyltransferase 2A (Homo sapiens), Q03164; MLL-CXXC / FITC-HOXA9 DNA fluorescence polarization; Potency, µM (top dose mostly 115 µM), for the others: at the highest dose activity change, negative = inhibition, most hits filed as inhibitors; actives 0.037% (n = 290,000); AID 2662, 2010; active means well fitted inhibition curve with a large enough effect in the polarisation, with a control signal flat, not every such curve was filed as active; inconclusive means small, poorly fitted or top-dose-only effect, or effect the other way, or a change in a side signal; inactive means no such curve, though single readings can be large or run the other way; the % refers to the polarisation; further: potency means the concentration at half of the fitted maximal effect
#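 Purified MLL-CXXC (added from a 7 uM solution) was preincubated 5 min at ambient with pinned compounds in 50 mM Tris-HCl pH 7.5, 50 mM NaCl, 1 mM DTT, 0.05% BSA. Fluorescein-labeled HOX-A9 DNA (50 nM solution) followed, 30 min, then polarization read.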
# MBNL1 CUG block = qHTS Assay for Inhibitors of MBNL1-poly(CUG) RNA binding | Muscleblind-like protein 1 (Homo sapiens), Q9NR56 | TR-FRET MBNL1-His/biotin-(CUG)12 binding, 665/545 ratio | Potency, µM (series often up to 57.5 µM), without a hit: top-dose activity change, negative = inhibition, most hits filed as inhibitors | actives 0.036% (n = 280,000) | AID 2675, 2010; active means well fitted inhibition curve with a large enough effect in the signal ratio, with a control signal flat, not every such curve was filed as active; inconclusive means small, poorly fitted or top-dose-only effect, or effect the other way, or a change in a side signal; inactive means no such curve, though single readings can be large or run the other way; the % refers to the signal ratio; further: potency means the concentration at half of the fitted maximal effect; on the % scale 0 is the no-effect control and ±100 the full control effect
#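 Compounds (final 92 nM to 58 uM) are added to His-tagged MBNL1 and biotin-(CUG)12, then terbium anti-His antibody and streptavidin-XL665 (5 nM final). After 60 min at room temperature, the 665/545 nm ratio is read.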
# S-ASM inh = Inhibitors of Secretory Acid Sphingomyelinase (S-ASM): qHTS; placental ASM, HMU-PC fluorogenic substrate, 60 min; Potency, µM (titrated, usually from 57.5 µM), for inactives: at the top dose activity change, negative = inhibition, actives largely listed as inhibitors; actives 0.006% (n = 340,000); AID 504937, 2011; active means well fitted inhibition curve with a large enough effect; inconclusive means small, poorly fitted or top-dose-only effect; inactive means no such curve, though single readings can be large or run the other way; further: potency means the concentration at half of the fitted maximal effect
#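 qHTS format. ASM enzyme prepared from human placenta hydrolyses the fluorogenic substrate HMU-PC0 (9 uM final) over 60 min at 37 °C after a 10 min compound preincubation.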
# Menin-MLL TR inh = qHTS Assay for Inhibitors Targeting the Menin-MLL Interaction in MLL Related Leukemias: Competition With Texas Red Labeled MLL-derived Mutant Peptide; AID 1768, 2009; O00255; actives 0.23% (n = 270,000); Menin + Texas Red MLL mutant peptide, fluorescence polarization; Potency, µM (titrated, usually from 61.6 µM), inactives show at the top dose FP activity change, negative = inhibition, hits mostly inhibitors; active means well fitted inhibition curve with a large enough effect in the polarisation, with a control signal flat, not every such curve was filed as active; inconclusive means small, poorly fitted or top-dose-only effect, or effect the other way, or a change in a side signal; inactive means no such curve, though single readings can be large or run the other way; the % refers to the polarisation; further: potency means the concentration at half of the fitted maximal effect; % of control where 0% means no effect
# pAkt inh = HTS Assay for Inhibitors of Akt Phophorylation: Primary Screen; Neuro2A IGF-stimulated pAkt S473 HTRF, 20 min; stronger effect = lower value; actives 0.32% (n = 360,000); activity change, % for hits at 50 µM; AID 651550, 2012; in the data active means activity change below about -80%; inconclusive means mostly about -51% to -80%; further: on the % scale 0 is the no-effect control and ±100 the full control effect
#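 Single-point screen (50 µM final compound) in Neuro2A cells stimulated 20 min with 6 nM IGF at 37 deg C. After lysis, Ser473-phosphorylated Akt read by HTRF (ex 330 nm, em 615/665 nm) as the 665/615 ratio.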
# An asterisk follows results filed as active; i = inactive; ? = inconclusive; / = no result shown. Shown are actives, neighbours in structure and some others; about 0.45% of the full set was active somewhere.
SMILES,Menin MLL FP FL,CXXC DNA block,MBNL1 CUG block,S-ASM inh,Menin-MLL TR inh,pAkt inh
C=CCNC(=O)C1CCN(S(=O)(=O)c2ccccc2)CC1,13.0,-1.2%,-5.3%,-1.9%,-1.0%,-95.2%*
COc1ccccc1OCc1ccc(C(=O)N2CCN3CCCC3C2)cc1 (stereo not drawn),7.7,-12.5%,6.2%,-0.4%,?,-105.1%*
CCN(CC)c1ccc(C=Nc2ccc(N(C)C)cc2)c(O)c1,?,?,?,-1.7%,20µM*,i
Cc1cc(C(=O)CSc2nc3ccccc3c(=O)n2C)c(C)n1Cc1ccc2c(c1)OCO2,?,2.6%,?,-3.7%,-3.6%,-109.1%*
O=c1c2ccccc2nnn1CSc1nc2ccccc2[nH]1,-0.3,-0.4%,9.6%,0.6%,-13.7%,i
O=C1CC(c2ccc(F)cc2)Cc2nc(NCc3ccco3)ncc21 (stereo not drawn),0.1,7.3%,21.4%,3.3%,7.0%,-83.7%*
COc1ccc(NC2=NCCC(=O)N2Cc2cccs2)cc1,-0.7,-6.6%,-0.9%,1.8%,1.6%,-111.3%*
Cc1ccc(-c2csc3ncnc(-n4nc(C)cc4N)c23)cc1,2.8,-8.7%,-5.3%,-0.6%,-10.8%,i
CC(=O)Nc1ccc(NC(=O)/C(Cl)=C/c2ccccc2)cc1,0.5,23.3%,12.5%,-11.6%,-16.4%,i
Cc1cc(N)n(-c2ncnc3scc(-c4ccc(Cl)cc4)c23)n1,4.9,2.2%,15.9%,-0.9%,-7.5%,-81.5%*
Cc1ccc(CSc2nnc(-c3ccc(NS(=O)(=O)c4ccccc4)cc3)o2)cc1,6.6,3.6%,-6.8%,-19.3%,?,i
O=C(CSc1nnc(-c2cccnc2)o1)Oc1ccccc1,0.8,-1.6%,11.3%,5.2%,-4.9%,i
COCCNC(=O)C1CCN(S(=O)(=O)N2CCC3(CC2)OCCO3)CC1,-3.4,-1.3%,-11.6%,2.2%,?,-81.8%*
Cc1occc1C(=O)Nc1cccc(C(F)(F)F)c1,-2.1,6.3%,-17.7%,-5.6%,6.5%,i
COc1ccc(C(=O)c2c(N)sc3c2CCN(C)C3)cc1,?,?,11.9%,69.6%,14.1µM*,i
O=C(NCc1cccs1)N[C@@H](Cc1ccccc1)C(=O)O,2.2,1.5%,-4.3%,2.7%,3.8%,i
CC(C)c1ccc(N2C(=O)[C@@H]3Cc4ccccc4CN3C2=O)cc1,2.9,6.8%,-7.9%,0.0%,-21.6%,-108.3%*
N=c1c2c(-c3ccccc3)c(-c3ccccc3)n(Cc3ccccc3)c2ncn1CCCn1ccnc1,-1.9,83.3%,-2.5%,0.4%,22.4µM*,/
COCCn1c(N)c(NCc2ccccc2)c(=O)n(CC(=O)Nc2cc(C)ccc2C)c1=O,?,-3.0%,4.2%,3.2%,?,-108.1%*
CC(=O)c1c(C)[nH]c(C(=O)CSc2nc3ccccc3n2C)c1C,-1.4,-11.6%,15.0%,-2.5%,?,-85.0%*
C=CCn1c(C)cc(C(=O)CSc2nc3ccccc3c(=O)[nH]2)c1C,4.7,7.2%,-2.2%,-10.9%,-11.1%,-110.3%*
Cc1ccc(C)c(NC(=O)CN2C(=O)c3ccccc3C2=O)c1,/,/,/,4.1%,/,i
CC(C)CC(NC(=O)c1cccc(Cl)c1)C(=O)O (stereo not drawn),5.3,10.5%,-17.2%,1.4%,14.1%,i
